The source of these data is paper PMC4336329 (PLoS ONE, 2015).

The whole screen tested about 310,000 compounds, of which about 14,000 (4.5%) showed an effect of 50% or more. Effects have a minus sign here. For the sample, strong results were picked, then their nearest neighbours and some compounds at random.
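Note: peak tail current of the secondary pulse compared with the same well before compound.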

The target of the assay is human ether-à-go-go-related gene (hERG) potassium channel (human, UniProt Q12809). Kind of assay: primary screen, population patch clamp on CHO cells stably expressing hERG; higher = less effect of the substance.
human ether-à-go-go-related gene (hERG) potassium channel, sequence (Q12809 whole entry, looked up): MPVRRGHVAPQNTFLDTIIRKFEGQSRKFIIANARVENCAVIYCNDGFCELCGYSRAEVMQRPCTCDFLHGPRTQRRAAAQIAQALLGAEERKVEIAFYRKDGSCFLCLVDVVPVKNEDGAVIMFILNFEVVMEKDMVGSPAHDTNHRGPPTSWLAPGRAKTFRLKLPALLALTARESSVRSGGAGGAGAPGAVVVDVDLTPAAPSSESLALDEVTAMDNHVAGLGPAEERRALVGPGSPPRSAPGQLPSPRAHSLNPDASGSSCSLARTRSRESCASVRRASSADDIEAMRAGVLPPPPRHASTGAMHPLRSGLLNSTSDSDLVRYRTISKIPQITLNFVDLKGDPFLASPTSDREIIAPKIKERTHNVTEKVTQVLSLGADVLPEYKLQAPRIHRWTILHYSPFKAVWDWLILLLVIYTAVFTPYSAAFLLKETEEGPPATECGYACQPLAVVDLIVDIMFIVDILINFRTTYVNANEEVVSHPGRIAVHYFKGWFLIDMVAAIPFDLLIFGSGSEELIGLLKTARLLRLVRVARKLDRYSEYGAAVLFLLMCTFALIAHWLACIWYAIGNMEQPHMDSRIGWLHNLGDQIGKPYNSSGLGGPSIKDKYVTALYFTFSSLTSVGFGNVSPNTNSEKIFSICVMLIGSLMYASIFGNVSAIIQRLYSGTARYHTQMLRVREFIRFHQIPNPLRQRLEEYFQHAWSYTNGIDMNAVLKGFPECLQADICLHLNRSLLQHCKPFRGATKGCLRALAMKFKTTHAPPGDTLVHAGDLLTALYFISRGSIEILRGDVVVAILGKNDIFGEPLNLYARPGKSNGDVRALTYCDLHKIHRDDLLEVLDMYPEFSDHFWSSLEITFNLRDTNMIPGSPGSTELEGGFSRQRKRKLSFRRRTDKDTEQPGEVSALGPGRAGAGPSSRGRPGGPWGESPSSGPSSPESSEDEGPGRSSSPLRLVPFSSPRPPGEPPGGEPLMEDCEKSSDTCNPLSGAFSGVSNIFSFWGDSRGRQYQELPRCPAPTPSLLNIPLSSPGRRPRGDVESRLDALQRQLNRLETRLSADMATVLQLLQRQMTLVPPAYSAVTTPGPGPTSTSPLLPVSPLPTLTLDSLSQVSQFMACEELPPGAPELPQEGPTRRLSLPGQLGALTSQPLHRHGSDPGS
As for `Cc1ccccc1-n1nc2c(c1NC(=O)c1ccc3c(c1)OCO3)CS(=O)(=O)C2`, the “hERG current change (%, negative = inhibition) at 10uM” value is on record as -17.6%.
For the molecule `Cc1nc2sc3c(c2c(=O)n1/N=C/c1ccco1)CCCC3`, the “hERG current change (%, negative = inhibition) at 10uM” value came to 16.8%.
Turning to `CCC1CCCCN1c1nc(-c2ccncc2)nc2ccccc12` (centres unmarked), the “hERG current change (%, negative = inhibition) at 10uM” value was found to be -42.5%.
With `Nc1sc(-c2ccccc2)c(Cc2ccccc2)c1C(=O)O`, the “hERG current change (%, negative = inhibition) at 10uM” value came out at -2.59%.
Consider `CCCN(Cc1ccccc1)C(=S)Nc1ccc(OC(F)F)cc1`, for which the “hERG current change (%, negative = inhibition) at 10uM” value is listed as -41%.
With `COc1ccc(-c2nn(-c3ccccc3)cc2CNC(C)Cn2cncn2)c(F)c1` (centres unmarked) the figure was -13%.
Consider `CCn1c(C2CCN(S(=O)(=O)c3ccc(OC)cc3)CC2)n[nH]c1=S`, for which the “hERG current change (%, negative = inhibition) at 10uM” value was -18%.
The figure for `CC1CCN(C(=S)Nc2ccc(F)cc2)CC1` is 3.1%; for `CCc1nc2ccc(C(=O)NCCCN3CCN(c4ccc(F)cc4)CC3)cc2nc1CC` it is -66.4%; for `Cc1c(C(=O)Nc2ccc(S(=O)(=O)Nc3ncccn3)cc2)oc2ccc(Cl)cc12` it is -17.4%.
Regarding `CN1CCNC(=O)C1CC(=O)N1CC=C(c2ccc(F)cc2)CC1` (centres unmarked), the “hERG current change (%, negative = inhibition) at 10uM” value is recorded as -3.88%.
Take `O=C1CC(c2ccccc2)CC(O)=C1C=NCCN1CCOCC1` (centres unmarked): the “hERG current change (%, negative = inhibition) at 10uM” value is listed as -0.797%.
Turning to `S=c1[nH]c2ccccc2n2c(=S)[nH]nc12`, the “hERG current change (%, negative = inhibition) at 10uM” value came out at 5.26%.
Turning to `COc1ccc(C(CNC(=O)c2cccc(S(=O)(=O)Nc3ccccc3OC)c2)N2CCCC2)cc1` (centres unmarked), the “hERG current change (%, negative = inhibition) at 10uM” value is -56.6%.
As for `COc1cc(C(=O)N/N=C/c2sc(N3CCOCC3)nc2-c2ccccc2)cc(OC)c1OC`, the “hERG current change (%, negative = inhibition) at 10uM” value amounted to 3.33%.
In the case of `CCCCn1cnc2cc(NCc3cccc(OC)c3O)ccc21`, the “hERG current change (%, negative = inhibition) at 10uM” value is given as -51.2%.
Take `CSc1ccccc1NC(=O)CN(C)S(=O)(=O)c1ccc(F)cc1`: the “hERG current change (%, negative = inhibition) at 10uM” value was -35.2%.
Take `COc1ccc(-n2cc(CNCc3cnc4ccccn34)c(-c3cccc(F)c3)n2)cc1`: the “hERG current change (%, negative = inhibition) at 10uM” value is recorded as -30.2%.
Take `CC(C)(C)c1[nH]nc2c1C(C1C=CCCC1)C(C#N)=C(N)O2` (centres unmarked): the “hERG current change (%, negative = inhibition) at 10uM” value is listed as -11%.
As to `CN(C(=O)CSc1nnc(-c2ccco2)n1Cc1ccccc1)C1CCS(=O)(=O)C1` (centres unmarked), the “hERG current change (%, negative = inhibition) at 10uM” value was -6.24%.
As to `O=C(CN1CCCCC1)N/N=C/c1ccc(Cl)cc1`, the “hERG current change (%, negative = inhibition) at 10uM” value is reported as -66.9%.
In the case of `COc1ccc(C(=O)OCC[N+]2(C)CCOCC2)cc1.[I-]`, the “hERG current change (%, negative = inhibition) at 10uM” value is on record as 13.6%.
As to `C=CCN(c1ccc(Br)cc1C(=O)OC)S(C)(=O)=O`, the “hERG current change (%, negative = inhibition) at 10uM” value was 0.801%.
Consider `Cc1cc(C)c(C)c(S(=O)(=O)NCC(=O)N2CCCC2)c1C`, for which the “hERG current change (%, negative = inhibition) at 10uM” value is 7.49%.
The figure for `COCCN(C(=S)Nc1cccc(Cl)c1C)C(C)c1ccco1` (centres unmarked) is -15.4%; for `Cc1cc(N2CCN(S(=O)(=O)Cc3ccccc3)CC2)n2ncnc2n1` it is -46.1%.
In the case of `O=C(COc1ccc(Cl)cc1Cl)N1CCN(c2ccccn2)CC1`, the “hERG current change (%, negative = inhibition) at 10uM” value came out at -33.3%.
With `CNC(=O)NNC(=O)c1csc(Cc2c(Cl)sc3ccc(Cl)cc23)n1` the figure was -52.1%; with `COc1ccccc1N1CCN(C(=O)c2cccc(S(=O)(=O)N3CCCCCC3)c2)CC1`, -77%.
Regarding `C[C@]12CC[C@@H]3c4cc(O)c(O)cc4CC[C@H]3[C@@H]1CC[C@@H]2O`, the “hERG current change (%, negative = inhibition) at 10uM” value is reported as 24.1%.
Turning to `COc1ccc(-c2oc(/N=C/N3CCOCC3)c(C#N)c2-c2ccc(OC)cc2)cc1`, the “hERG current change (%, negative = inhibition) at 10uM” value was found to be 13.9%.
In the case of `CC(C)(C)c1ccc(/C([O-])=C(/C(=S)NCc2ccco2)[n+]2ccccc2)cc1`, the “hERG current change (%, negative = inhibition) at 10uM” value is recorded as 6.63%.
For `O=C(CCCCn1c(=S)[nH]c2ccsc2c1=O)NCc1ccco1`, the “hERG current change (%, negative = inhibition) at 10uM” value is reported as 16.6%.
Turning to `Cc1ccc(S(=O)(=O)N2CCC(c3nnc(SCCN4CCCC4)n3C)CC2)cc1`, the “hERG current change (%, negative = inhibition) at 10uM” value is listed as 17.7%.
For the molecule `O=C(NCCN1CCOCC1)c1ccccc1[N+](=O)[O-]`, the “hERG current change (%, negative = inhibition) at 10uM” value is given as 1.06%.
Turning to `CC1CCCN(Cc2nc3c(c(=O)n(C)c(=O)n3C)n2Cc2c(F)cccc2Cl)C1` (centres unmarked), the “hERG current change (%, negative = inhibition) at 10uM” value was found to be -1.45%.
Regarding `CN(C)/C=C1\NC(=S)N(c2ccccc2)C1=O`, the “hERG current change (%, negative = inhibition) at 10uM” value was 28.4%.
Consider `COc1ccc(CN2CCCC(CNC(=O)c3ccc(F)cc3)C2)c(F)c1` (centres unmarked), for which the “hERG current change (%, negative = inhibition) at 10uM” value is listed as -75.4%.
In the case of `CC(=O)N1CCc2cc(S(=O)(=O)CCC(=O)NCc3ccco3)ccc21`, the “hERG current change (%, negative = inhibition) at 10uM” value is 12.5%.
As for `O=C(O)CC1OCC=C2CN3CCC45C6=CC(=O)C(=O)C([N+](=O)[O-])=C6NC4C1C2CC35` (centres unmarked), the “hERG current change (%, negative = inhibition) at 10uM” value is reported as 10.1%.
With `CSc1cc(C)n(-c2ccc(Cl)cc2)c(=S)c1C(C)=O`, the “hERG current change (%, negative = inhibition) at 10uM” value is on record as -33.9%.
With `O=C(C1CCCN(c2ncnc3c2nc2n3CCCCC2)C1)N1CCN(c2cccc(Cl)c2)CC1` (centres unmarked), the “hERG current change (%, negative = inhibition) at 10uM” value is listed as -72.8%.
With `C/C=C(/C)C(=O)OC1c2c(ccc3ccc(=O)oc23)OC(C)(C)C1OC(C)=O` (centres unmarked) the figure was -71.8%; with `CN1C[C@@H]2C(c3ccccc3)C3(c4cccnc4)CC2(C3)[C@H]1c1ccccc1` (some centres unmarked), -46.5%; with `CCOC(=O)COc1ccc(S(=O)(=O)NCc2ccco2)cc1`, -1.53%.
Take `CCc1ccc(CCOc2ccc(CC3SC(=O)NC3=O)cc2)nc1.Cl` (centres unmarked): the “hERG current change (%, negative = inhibition) at 10uM” value worked out at 4.26%.
As for `COc1ccc(OC)c(NC(=O)C(C)Oc2ccc(Br)cc2)c1` (centres unmarked), the “hERG current change (%, negative = inhibition) at 10uM” value turned out to be 5.96%.
For the molecule `CC(C)Cn1c2nc3ccccc3nc2c2c(=O)n(CCN3CCOCC3)cnc21`, the “hERG current change (%, negative = inhibition) at 10uM” value is reported as -48.1%.
`CCCC(=O)N(Cc1cc(=O)[nH]c2ccccc12)c1ccc(C)cc1`: the “hERG current change (%, negative = inhibition) at 10uM” value worked out at -3.22%.
As for `CCOC(=O)C1CCCN(Cc2nc3ccc([N+](=O)[O-])cc3c(=O)n2-c2ccc(OC)cc2OC)C1` (centres unmarked), the “hERG current change (%, negative = inhibition) at 10uM” value is -28.9%.
As for `Cc1cc(C)cc(NC(=O)CCCCCN2C(=O)[C@@H]3Cc4ccccc4CN3C2=O)c1`, the “hERG current change (%, negative = inhibition) at 10uM” value is given as -51.9%.
With `CCCCOC(=O)Nc1nc2ccc([N+](=O)[O-])cc2s1`, the “hERG current change (%, negative = inhibition) at 10uM” value is listed as 15.1%.
In the case of `COc1ccc2oc(=O)c(C(=O)N3CCN(C(=O)c4ccco4)CC3)cc2c1`, the “hERG current change (%, negative = inhibition) at 10uM” value is reported as -12.9%.
For `Cc1ccc(S(=O)(=O)N(C)C)cc1NC(=O)c1ccc(OC(F)(F)F)cc1`, the “hERG current change (%, negative = inhibition) at 10uM” value was -51.3%.
On to `C[C@]12CCC(=O)C=C1CCC1C2CC[C@@]2(C)C1CC[C@@]2(O)CC#N` (some centres unmarked), for which the “hERG current change (%, negative = inhibition) at 10uM” value is -59.8%.
With `CC(C)=CCCC(C)CN1CCC(N2CCC(C(=O)N3CCOCC3)CC2)CC1` (centres unmarked) the figure was -60.4%; with `CCOC(=O)CCC(=O)N1CCOCCOCCN(C(=O)CCC(=O)OCC)CCOCC1`, -7.63%.
Turning to `COc1ccc(Cl)cc1NC(=O)c1noc(C)c1[N+](=O)[O-]`, the “hERG current change (%, negative = inhibition) at 10uM” value was determined as -29.5%.
For `CCOc1ccc(/C=C(\C#N)C(=O)NCC2CCCO2)cc1OCC` (centres unmarked), the “hERG current change (%, negative = inhibition) at 10uM” value is given as -5.95%.
As to `CCOC(=O)c1c(CSc2ccc(CC)cc2)oc2ccc(O)c(CN(C)C)c12.Cl`, the “hERG current change (%, negative = inhibition) at 10uM” value is -55.3%.
Consider `COC(=O)c1nc2cc3c(cc2c(C)c1C(=O)OC)OCO3`, for which the “hERG current change (%, negative = inhibition) at 10uM” value was 10.8%.
As to `Cc1cccc(N2CCN(S(=O)(=O)c3cc(-c4cc(C)no4)ccc3C)CC2C)c1` (centres unmarked), the “hERG current change (%, negative = inhibition) at 10uM” value is 18.9%.
With `Cc1ccc(NC(=O)NCC2CCN(Cc3cccc(Cl)c3)CC2)cc1Cl` the figure was -19.7%; with `CN1CCN(C(=O)C2=C[C@@H](c3ccccc3)C[C@@H](OCCCCO)O2)CC1`, -6.11%; with `N#Cc1nc(-c2ccc(OCc3ccc(Cl)cc3)cc2)oc1NCCCn1ccnc1`, 5.77%.
As to `Cc1ccc(-n2cc(CN(C)Cc3ncc[nH]3)c(-c3cccc(C)c3)n2)cc1`, the “hERG current change (%, negative = inhibition) at 10uM” value is listed as -34.8%.
The figure for `Cc1ccc(C2(C)NC(=O)N(CC(=O)NC(C)c3ccccc3)C2=O)cc1` (centres unmarked) is 11.7%; for `Cc1ccc(-c2noc(CCC(=O)NCCCN3CCN(c4cccc(Cl)c4)CC3)n2)cc1` it is 2.45%; for `N#Cc1ccccc1NC(=O)CSC1=Nc2ccccc2C2CC=NN12` (centres unmarked) it is 1.95%.
Take `Cc1ccc(S(=O)(=O)N(C)C)cc1NC(=O)C(C)Sc1ccccc1` (centres unmarked): the “hERG current change (%, negative = inhibition) at 10uM” value is given as -6.74%.
With `CCOc1ccc(N2CC(C(=O)NCCCN3CCOCC3)CC2=O)cc1` (centres unmarked) the figure was -5.47%; with `CC(/C=C1\SC(=S)N(CCC(=O)Nc2cccc(C(=O)O)c2)C1=O)=C\c1ccccc1`, 10.9%; with `COc1cc(C(=O)N2CCC(c3nc(-c4cccnc4)no3)CC2)cc(OC)c1OC`, -8.08%.
For the molecule `CC1CCCCN1S(=O)(=O)c1ccc(C(=O)N2CCOCC2)cc1` (centres unmarked), the “hERG current change (%, negative = inhibition) at 10uM” value is given as 16.8%.
Regarding `CCOc1ccc(-c2cc(C)[n+](CCO)c(-c3ccc(OCC)cc3)c2)cc1.[O-][Cl+3]([O-])([O-])[O-]`, the “hERG current change (%, negative = inhibition) at 10uM” value is -62.6%.
With `CCOC(=O)c1c(C)[nH]c(C(=O)COC(=O)CN2C(=O)C3CCCCC3C2=O)c1C` (centres unmarked) the figure was -16.8%; with `O=C(c1cccc(C(F)(F)F)c1)C1CCCN(Cc2ncc[nH]2)C1` (centres unmarked), 0.0209%.
Regarding `CCOC(=O)c1ccc(Cl)c(NC(=O)c2ccc(-c3ccccc3)cc2)c1`, the “hERG current change (%, negative = inhibition) at 10uM” value is on record as 1.02%.
With `CN(CC(=O)NC1CC(C)(C)NC(C)(C)C1)S(=O)(=O)c1ccc(Br)cc1` the figure was -2.22%.
Regarding `COc1ccc(CNc2ncc(-c3ccccc3)n2C)cc1`, the “hERG current change (%, negative = inhibition) at 10uM” value came to -32.6%.
With `COc1ccccc1NC(=O)CN1C(=O)NC(CC(C)C)C1=O` (centres unmarked) the figure was 4.37%.
`O=C(CN1C(=O)NC2(CCc3ccccc32)C1=O)NCCc1ccccc1` (centres unmarked): the “hERG current change (%, negative = inhibition) at 10uM” value is -6.43%.
The figure for `Cc1c(NC(=O)CSc2n[nH]c(=O)n2-c2ccccc2)c(=O)n(-c2ccccc2)n1C` is 16.9%; for `COC(=O)c1cc(-c2ccc(Br)cc2)on1` it is 8.48%; for `CCc1ccccc1NC(=O)C1CCN(C(=O)c2cccs2)CC1` it is -24.3%.
With `CCn1c(CNC(=O)COc2ccc(C(C)C)cc2)nnc1SCC(=O)Nc1ccccc1C(C)C` the figure was -55.1%; with `Nc1c(Cl)cc(C2=NCCn3c2c2ccc(C(F)(F)F)cc2[n+]3[O-])cc1Cl`, -26.1%.
Regarding `O=C(CSc1ccccc1)Nc1ccc(N2CCOCC2)c(F)c1`, the “hERG current change (%, negative = inhibition) at 10uM” value was 11.8%.
With `O=C(Nc1ccccc1F)Nc1ccc([N+](=O)[O-])cc1Cl`, the “hERG current change (%, negative = inhibition) at 10uM” value is 18.4%.
With `Cc1ccc(C)c2c(N)c3c(nc12)CCCCC3.O=C(O)c1cncc(Br)c1` the figure was -88.4%; with `CCN(CC)CCCN(Cc1cc2cc(OC)c(OC)cc2[nH]c1=O)C(=O)Nc1ccccc1`, -13.8%.
As to `Cc1ccc2oc3nc(C)c(C(=O)Nc4cccc(C(F)(F)F)c4)cc3c(=O)c2c1`, the “hERG current change (%, negative = inhibition) at 10uM” value was 6.48%.
